# Shiga toxin inh: inhibitors of Shiga toxin in Vero cells | Vero cells, Shiga toxin protein synthesis inhibition reporter | inhibition, % at 38.7 µM | 290,000 compounds, 9.2% hits | AID 2315; in the data active means inhibition mostly above about 28%, no sharp cut-off; inactive means mostly below about 43%
# SARS PLP yeast: blocks SARS-CoV papain-like protease in a yeast assay | S. cerevisiae expressing SARS-CoV PLpro, growth rescue | Potency, µM (series often up to 32.9 µM), most hits filed as activators | 330,000 compounds, 0.19% hits | AID 485353; further: nearly all actives have a fitted effect of over 55% in size
# Pf growth 96h: inhibits malaria parasite growth, 96 h; Potency, µM (doses to about 28.7 µM), actives largely listed as inhibitors; 320,000 compounds, 6.9% hits; P. falciparum luciferase reporter growth, 96 h; active means well fitted inhibition curve with a large enough effect; inconclusive means small, poorly fitted or top-dose-only effect, or another doubt; inactive means no such curve, though single readings can be large or run the other way
#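 Readout is luminescence from an integrated firefly luciferase in P. falciparum. Red cells, 2% hematocrit and 0.05% parasitemia final, were cultured with compound through two parasite generations (96 hours) at 37 C, 5% CO2.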
# CHX counter: counter-screen hit for Shiga toxin inhibitors, cycloheximide; max response, %; 300,000 compounds, 12% hits; AID 2314; cell reporter, cycloheximide protein synthesis inhibition counterscreen; in the data active means max response mostly above about 13%, no sharp cut-off; inactive means mostly below about 14%; further: read at 38.3 µM for the half of the compounds with a filed dose
# NS1 function inh: influenza NS1 inhibition; 270,000 compounds, 0.4% hits; Potency, µM (titrated, usually from 46.1 µM); AID 2326; further: actives are rising curves; nearly all actives have a fitted effect of over 50% in size
#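 Growth recovery, yeast-based: influenza A NS1 expressed in S. cerevisiae causes slow growth, and suppressors are detected by OD600. The parent strain without NS1 is used as positive control.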
# Pf growth 48h: P. falciparum growth inhibition at 48 hours (one generation) | Potency, µM (titrated, usually from 28.7 µM), hits mostly inhibitors | P. falciparum luciferase growth in erythrocytes, 48 h | AID 504832 | 310,000 compounds, 5.9% hits; active means well fitted inhibition curve with a large enough effect; inconclusive means small, poorly fitted or top-dose-only effect, or another doubt; inactive means no such curve, though single readings can be large or run the other way
#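 Luciferase-expressing parasites in RBCs, 2% Hct / 0.1% parasitemia final; RPMI 1640 + 0.5% Albumax; 37 C, 5% CO2, one generation; luminescence read-out, lower signal = inhibition.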
# Numbers stand for hits; n = inactive; u = inconclusive; x = no result given; + = active, no number; [ ] = dose if it differs, or a comment. Rows were chosen to be rich in hits. Some 21% of all compounds tested hit in one or more screens of this group. Unless noted, the call rests on the fitted dose curve.
SMILES,Shiga toxin inh,SARS PLP yeast,Pf growth 96h,CHX counter,NS1 function inh,Pf growth 48h
Cc1ccc(C2=CC(=O)C[C@H](c3ccc4c(c3)OCO4)C2)cc1,x,n,u,x,x,u
CCN(CC)S(=O)(=O)c1cccc(C(=O)N[C@H](C(=O)O)C(C)C)c1,n,n,n,n,n,x
CC(C)[C@@]1(NC(=O)[C@H]2CC3c4cccc5[nH]cc(c45)C[C@H]3N(C)C2)O[C@@]2(O)C3CCCN3C(=O)[C@@H](Cc3ccccc3)N2C1=O (stereo partly drawn),x,x,8.49µM,x,x,1.51µM
CC[N+](CC)(CC#CCO)CC#Cc1ccccc1,n,n,10.4µM,n,x,u
COCCCn1c(N)c(C(=O)Nc2ccccc2)c2nc3ccccc3nc21,n,n,u,n,n,u
COc1cccc(NC(=O)C2COc3ccccc3O2)c1 (stereo not drawn),x,n,u,60,n,n
COc1ccc([N+](=O)[O-])cc1N(CC(O)CN1CCOCC1)S(=O)(=O)c1ccccc1 (stereo not drawn),n,n,n,n,n,n
COc1ccc(OC)c(NC(=O)CCN2CCN(c3ccccc3F)CC2)c1,n,n,n,n,n,x
CC(=O)c1ccc(NC(=S)Nc2ccc(Br)c(Cl)c2)cc1,n,n,n,n,x,n
COc1ccc(O)c(C(=O)c2cnn(-c3ccc(Cl)cc3)c2)c1,40,n,u,n,n,u
S=C(NCc1ccccc1)Nc1ccncc1,n,n,u,n,n,u
O=C(N/N=C/c1ccc[nH]1)c1ccc(Cl)cc1,39,n,n,34,n,n
CCOc1ccc(CNC2CCCc3ccccc32)cc1 (stereo not drawn),n,n,n,n,x,n
COC(=O)C1=C(c2ccccc2OCc2ccccc2)C[C@@H]2CC[C@H]1N2C(=O)NCCN1CCOCC1,x,n,4.65µM,x,x,u
CC(C(=O)NCC1CCCCC1)N(C)CC(=O)Nc1ccc(N2CCOCC2)cc1 (stereo not drawn),n,n,n,n,x,n
CC(=O)c1c(C)[nH]c(C(=O)C(C)Sc2nnc(NC3CC3)s2)c1C (stereo not drawn),x,n,9.3µM,x,x,13µM
CCOC(=O)c1c(C)n(C)c2cc(CN(C)C)c(O)c(S(=O)(=O)c3ccccc3)c12,n,n,u,23,n,n
CC(O/N=C/c1ccc(OC(F)F)cc1)C(=O)Nc1cccc(S(=O)(=O)N2CCOCC2)c1 (stereo not drawn),n,n,u,n,n,n
CC(=O)c1cccc(OCc2cc(C(=O)NCCC3=CCCCC3)no2)c1,101,n,n,42,n,n
c1ccc(-c2noc(CN3CCOCC3)n2)cc1,n,n,u,n,n,n
CN(C)CCNc1nc(-c2ccco2)c2c(c1C#N)CC(C)(C)OC2,n,n,u,n,n,n
CCOc1ccc(OCC)c(S(=O)(=O)n2cnc(C)c2)c1,x,n,n,n,n,u
CCCCCCCCCCCCCCOc1ccc(C(=O)O)o1,n,x,x,n,x,x
Cc1ccc(C)c(NC(=O)COC(=O)c2cc(=O)c3ccccc3o2)c1,x,n,n,x,x,n
O=C(Cc1cccs1)N/N=C/c1ccccn1,39,n,n,27,n,n
SMILES,Shiga toxin inh,SARS PLP yeast,Pf growth 96h,CHX counter,NS1 function inh,Pf growth 48h
O=C(Cn1cncn1)N/N=C/c1cccnc1,n,n,n,n,n,n
COC(=O)C1=C(c2ccc(OCc3ccccc3)cc2)C[C@@H]2CC[C@H]1N2C(=O)NCc1cccc(C(F)(F)F)c1,x,n,1.85µM,x,x,4.15µM
CC(=NC1CCCCC1)C1=C(O)c2ccccc2C1=O,n,n,u,46,n,x
O=C(Nc1ccccc1)C1=C[C@H](c2ccc(C(F)(F)F)cc2)C[C@H](OCc2ccc(CO)cc2)O1,n,n,u,n,n,u
Nc1ccc2nc[nH]c2c1,n,n,n,n,x,n
Brc1ccccc1CNCCc1ccc2c(c1)OCO2,n,n,12µM,n,n,n
CCCCOc1ccc(-c2nc(/C=N/c3nccs3)c(O)o2)cc1,n,n,n,n,n,n
O=C(NCc1ccccc1)Oc1cccc(Cl)c1,n,n,n,9.6,n,n
CCCCc1ccc(N2C(=O)[C@@H]3C(CC(N)=O)NC4(C(=O)Nc5ccc(F)cc54)[C@@H]3C2=O)cc1 (stereo partly drawn),n,n,u,n,n,x
Cc1ccc(C2=NN(S(C)(=O)=O)C(c3ccc4c(c3)OCO4)C2)cc1 (stereo not drawn),+,n,n,76,n,n
CCCn1c(N)c(N(C)C)c(=O)n(CC(=O)Nc2ccc(OC(F)(F)F)cc2)c1=O,n,n,10µM,n,n,n
O=C(CSc1nnnn1-c1ccc2c(c1)OCO2)NCc1cccs1,+,n,x,27,n,n
CC(C)C(=O)Nc1cccc(C(=O)Nc2nccs2)c1,n,n,n,15,n,n
O=C(Nc1ccccc1)NC1(C(=O)NCc2cccs2)CCCCC1,n,n,n,n,n,n
O=C(Cn1c(NCCO)nc2ccccc21)N1CCN(Cc2ccccc2)CC1,n,n,n,n,n,n
COc1ccc(C(=O)N(Cc2ccccc2)c2cccc(C)c2)cc1,24.5,n,n,n,n,n
COCCCn1c(N)c(C(=O)OC(C)COC)c2nc3ccccc3nc21 (stereo not drawn),n,n,u,n,n,n
COc1cc(NS(=O)(=O)c2ccc(NC(=O)c3cccnc3)cc2)ncn1,n,n,n,n,n,n
COc1cc(C)cc(CN2CC=C(c3ccccc3)CC2)c1O,n,n,u,n,x,1.2µM
Cc1csc(NC(=O)CSc2[nH]c(=O)ncc2C)n1,x,n,n,x,x,n
C#Cc1ccc([C@H]2C=C(C(=O)Nc3ccccc3)O[C@@H](OCc3ccc(CO)cc3)C2)cc1,n,n,7.38µM,n,n,7.38µM
S=C(NCc1ccccc1)NCc1cccc(Cl)c1,n,u,3.7µM,n,n,n
Nc1c(C(=O)NCCc2ccccc2)c2nc3ccccc3nc2n1CCN1CCOCC1,n,n,n,n,n,u
NC(=S)c1ncc(C(F)(F)F)cc1Cl,n,n,n,n,n,n
CCOc1ccc2nc(NC(=O)CSC3=NCCS3)sc2c1,n,n,x,n,n,u
SMILES,Shiga toxin inh,SARS PLP yeast,Pf growth 96h,CHX counter,NS1 function inh,Pf growth 48h
COc1cccc(Nc2nc(-c3sc(N)nc3C)cs2)c1,+,n,x,23.1,n,u
Cc1onc(-c2c(Cl)cccc2Cl)c1CO/N=C(\C#N)c1c(Cl)cccc1Cl,n,n,u,n,n,15µM
O=C(COc1cccc(F)c1)N[C@@H](Cc1ccccc1)c1nc2ccccc2[nH]1,n,u,n,n,n,n
COc1cccc(CNc2cnc3ccccc3c2)c1O,44.3,n,u,30.1,n,n
COc1cccc(CNc2nc3ccccc3n2C)c1O,x,n,n,35.4,n,n
Cc1ccc(NC(=O)Nc2nc(-c3ccc(C)s3)cs2)cc1,n,n,15µM,n,n,n
COc1ccc(C(c2oc(CO)cc(=O)c2O)c2oc(CO)cc(=O)c2O)cc1OC,n,7.9µM,n,n,x,n
